Data from the supplement of paper PMC6555819.

Experiments:
Assay in all cases: PBM binding z-score (relative to random genomic background probes); higher = stronger binding; sequences stand for … in GC…GCGATTGACAGCGTAGAATGAAGG
[1] = tested on: RARb homodimer (NR concentration 270 nM)
In short: (§1)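 The probes on custom Agilent 4×180K protein-binding microarrays were double-stranded, with 34-nt variable regions bearing direct-repeat seeds, single-nucleotide variants, half-site ablations and random human genomic background sequences. Incubation lasted 1 h with ligand-free nuclear receptor dimers in PBS pH 7.4, 2% milk, 0.02% Triton X-100, 1 mM DTT, 0.2 mg/mL BSA and 0.4 mg/ml salmon testes DNA. Antibodies against each partner (one per run) detected bound dimers, and fluorescence scans were regression-normalized. Binding z-scores take the random background probes as reference.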

[2] = tested on: RARg:RXRa (NR concentration 270 nM, RXRa partner concentration 90 nM)
In short: as §1

[3] = tested on: RARg homodimer (NR concentration 270 nM)
In short: as §1

[4] = tested on: RXRa DBDmut IVT, anti-RXR (DBD mutation: RXRa K156A/R161A, NR concentration 90 nM)
In short: as §1

[5] = tested on: RXRa homodimer (NR concentration 180 nM)
In short: as §1

[6] = tested on: THRa:RXRa (NR concentration 90 nM, RXRa partner concentration 90 nM)
In short: as §1

[7] = tested on: THRa homodimer (NR concentration 90 nM)
In short: as §1

[8] = tested on: VDR homodimer (NR concentration 270 nM)
In short: as §1

| Sequence | PBM binding z-score [1] | PBM binding z-score [2] | PBM binding z-score [3] | PBM binding z-score [4] | PBM binding z-score [5] | PBM binding z-score [6] | PBM binding z-score [7] | PBM binding z-score [8] |
| --- | --- | --- | --- | --- | --- | --- | --- | --- |
| AGTCAAAGTTCACTAGGAAACGTAAGATTCAGCT | 3.48 | 4.86 | 5.62 | 3.98 | 3.71 | 1.3 | -0.55 | 3.64 |
| GGAACGAGCGCATTCGAGTTGATAGCATGGCGAT | -0.974 | -0.544 | -0.227 | 0.0101 | -0.607 | -0.857 | -1.27 | -0.406 |
| ACTAGCGGGCCAAGGGTCACTCAAGATTAGTCCG | 3.7 | 3.9 | 3.71 | 0.364 | 4 | 2.62 | -0.0687 | 1.07 |
| TCTTATAGATCAAGCAGGTTAAGAAAGCCTGAGT | 0.27 | 0.242 | 0.136 | 1.03 | 0.704 | 0.558 | -0.379 | 0.389 |
| TCTTGTAGATCAAGCAGGGTAAGAAAGCCTGAGT | -0.297 | -0.27 | -0.38 | 0.436 | -0.147 | 1.2 | -0.451 | 0.209 |
| GCAGACAGGTGAACCGCAGGTAACTCAGGGTGGC | 0.366 | 1.37 | 0.342 | -0.635 | 1.54 | 1.76 | -0.376 | -0.237 |
| GCATATAGGTAATACACGGTGAAAGTCCGATTGT | 0.0641 | 0.309 | 0.397 | 0.18 | 0.407 | 1.23 | -0.424 | 0.0175 |
| AATACAGGGTCACCAGGCCAGAGTAGGTACGAAT | 3.63 | 6.17 | 6.17 | 2.62 | 7.47 | 3.85 | 1.88 | 2.7 |
| GTATATAGGTAATACAAGGTGAAAGTCCGATTGT | 1.06 | 0.647 | 0.697 | 0.401 | 0.751 | 4.18 | 1.48 | 0.367 |
| AAGACAGGGTCATCGTAGGCCAGAGTACGCACAG | 3.6 | 5.67 | 5.54 | 3.14 | 6.69 | 4.37 | 1.12 | 3.34 |
| GGAACGGGGGCAAAGTTGATAGCATCTGTCGACG | 2.04 | 3.72 | 2.45 | 3.44 | 3.61 | 2.65 | 0.962 | 3.49 |
| CCTAGTTGGTCAGGAGGTCACACAGCGGATATGA | 4.13 | 5.36 | 4.51 | 1.06 | 4.73 | 3.66 | 2.76 | 3.13 |
| GCTCGCAGGCCATTTGGGTCACTCAATGACGGGC | 1.93 | 1.23 | 1.41 | 0.0952 | 0.671 | 1.93 | 0.651 | 0.416 |
| AGTAAAAGTTCATCTAGGTAACGTAAGATATGCT | 3.63 | 4.68 | 5.23 | 4.63 | 3.77 | 3.05 | 0.0912 | 4.83 |
